Results: PubChem BioAssay (NCATS)
Records with an inconclusive call do not appear. Unmarked numbers belong to inactive results. Active and inactive are the calls of the source. The call rests on the fitted dose curve; in most records, active means well fitted cell-killing curve with a large enough effect; inconclusive means small, poorly fitted or top-dose-only effect, or effect the other way; inactive means no such curve, though single readings can be large or run the other way.

Columns and labels:
[1] = Quantitative High-Throughput drug screen in 47 multiple myeloma cell lines against the NCATS MIPE library collection: OCIMY7_PLB cell viability assay (AID 1918987); settings: OCI-MY7 myeloma viability, CellTiter-Glo ATP, 48 h; viability (% of DMSO): at 45.8 µM (top of the series); further: nearly all actives have a fitted effect of over 65% in size
Method in brief: (§1)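 MIPE 4.0 approved/investigational drugs; 500 cells/well; 48 h 37 °C humidified 5% CO2; CTG luminescence readout; DMSO = 100%, media = 0% viability.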

[2] = Quantitative High-Throughput drug screen in 47 multiple myeloma cell lines against the NCATS MIPE library collection: OPM1_PLB cell viability assay (AID 1918989); settings: CellTiter-Glo, 48 h; series mostly up to 45.8 µM; further: nearly all actives have a fitted effect of over 40% in size
Method in brief: as §1

[3] = Quantitative High-Throughput drug screen in 47 multiple myeloma cell lines against the NCATS MIPE library collection: SKMM1_PLB cell viability assay (AID 1919863); settings: SKMM1 myeloma viability, CellTiter-Glo ATP, 48 h; viability: hits give low values; further: nearly all actives have a fitted effect of over 35% in size
Method in brief: as §1

[4] = Quantitative High-Throughput drug screen in 47 multiple myeloma cell lines against the NCATS MIPE library collection: U266_ATCC cell viability assay (AID 1919864); settings: U266 myeloma viability, CellTiter-Glo ATP luminescence, 48 h; series mostly up to 45.8 µM; further: nearly all actives have a fitted effect of over 35% in size;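 on viability (% of DMSO control): 0% = media-only wells without cells and 100% = DMSO-only wells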
Method in brief: as §1

[5] = Quantitative High-Throughput drug screen in 47 multiple myeloma cell lines against the NCATS MIPE library collection: PE2_PLB cell viability assay (AID 1919869); settings: PE2_PLB myeloma cells viability, ATP luminescence, 48 h; series mostly up to 45.8 µM; further: nearly all actives have a fitted effect of over 35% in size
Method in brief: as §1

[6] = Quantitative High-Throughput drug screen in 47 multiple myeloma cell lines against the NCATS MIPE library collection: XG6_PLB cell viability assay (AID 1919865); settings: XG6 myeloma viability, CellTiter-Glo ATP luminescence, 48 h; series mostly up to 45.8 µM; further: nearly all actives have a fitted effect of over 40% in size
Method in brief: as §1

[7] = Quantitative High-Throughput drug screen in 47 multiple myeloma cell lines against the NCATS MIPE library collection: VP6_DJ cell viability assay (AID 1919867); settings: ATP luminescence, 48 h; series mostly up to 45.8 µM; further: nearly all actives have a fitted effect of over 40% in size
Method in brief: as §1

[8] = Quantitative High-Throughput drug screen in 47 multiple myeloma cell lines against the NCATS MIPE library collection: OCIMY5_PLB cell viability assay (AID 1918988); settings: OCI-MY5 myeloma viability, ATP luminescence, 48 h; series mostly up to 45.8 µM; further: nearly all actives have a fitted effect of over 65% in size
Method in brief: as §1

[9] = Quantitative High-Throughput drug screen in 47 multiple myeloma cell lines against the NCATS MIPE library collection: XG1_PLB cell viability assay (AID 1919866); settings: CellTiter-Glo ATP, 48 h; series mostly up to 45.8 µM; further: nearly all actives have a fitted effect of over 35% in size
Method in brief: as §1

[10] = Quantitative High-Throughput drug screen in 47 multiple myeloma cell lines against the NCATS MIPE library collection: UTMC2_PLB cell viability assay (AID 1919868); settings: CellTiter-Glo ATP luminescence, 48 h; viability (% of DMSO control): at 45.8 µM (top of the series); further: nearly all actives have a fitted effect of over 55% in size
Method in brief: as §1
Potency means the concentration at half of the fitted maximal effect.

SMILES	Potency [1]	Potency [2]	Potency [3]	Potency [4]	Potency [5]	Potency [6]	Potency [7]	Potency [8]	Potency [9]	Potency [10]	viability [3] [%]
CC1(COc2ccc3c(c2)ncn3-c2ccc3cccc(N4CCC(N)CC4)c3n2)COC1	0.059 µM (active)	0.0235 µM (active)	16.6 µM (active)	0.059 µM (active)	0.0148 µM (active)						
CNC1CCC(N(Cc2cccc(-c3ccncc3)c2)C(=O)c2sc3ccccc3c2Cl)CC1 (stereo not drawn)	10.5 µM (active)	8.33 µM (active)	18.7 µM (active)	16.6 µM (active)	10.5 µM (active)	8.33 µM (active)	8.33 µM (active)				
CC(=O)O[C@]1(C(C)=O)CC[C@H]2[C@@H]3C=C(Cl)C4=CC(=O)[C@@H]5C[C@H]5[C@]4(C)[C@@H]3CC[C@@]21C	9.35 µM (active)			8.33 µM (active)	11.8 µM (active)	4.18 µM (active)	7.43 µM (active)	23.5 µM (active)	7.43 µM (active)		
C[C@@H]1O[C@@H](O[C@H]2CC[C@@]3(C)[C@H](CC[C@@H]4[C@H]3C[C@@H](O)[C@]3(C)[C@@H](C5=CC(=O)OC5)CC[C@]43O)C2)C[C@H](O)[C@@H]1O[C@H]1C[C@H](O)[C@H](O[C@H]2C[C@H](O)[C@@H](O)[C@@H](C)O2)[C@H](C)O1 (stereo in doubt)	0.152 µM (active)	0.27 µM (active)	0.303 µM (active)	0.121 µM (active)	0.215 µM (active)	0.152 µM (active)	0.136 µM (active)		0.0605 µM (active)	0.0959 µM (active)	
CNC1[C@H](O)C(O[C@@H]2C(O)C(O[C@H]3O[C@H]([C@@H](C)NC)CC[C@H]3N)[C@@H](N)C[C@H]2N)OC[C@]1(C)O (stereo partly drawn)	inactive			inactive		inactive		inactive	18.7 µM (active)		103
CCC(=O)N1CCN(c2ccc(-n3c(=O)ccc4cnc5ccc(-c6cnc7ccccc7c6)cc5c43)cc2C(F)(F)F)CC1	16.6 µM (active)	0.0132 µM (active)	0.0148 µM (active)	0.0418 µM (active)	0.0093 µM (active)					0.0469 µM (active)	
C[C@@H](N)c1ccc(C(=O)Nc2ccnc3[nH]ccc23)cc1	14.8 µM (active)			16.6 µM (active)	26.4 µM (active)	20.9 µM (active)	26.4 µM (active)	23.5 µM (active)	20.9 µM (active)	16.6 µM (active)	
O=C(NC[C@H](O)CO)c1ccncc1Nc1ccc(I)cc1F	0.209 µM (active)	18.7 µM (active)	8.33 µM (active)	20.9 µM (active)	5.26 µM (active)	7.43 µM (active)	10.5 µM (active)		14.8 µM (active)		
CC(C)CN(C[C@@H](O)[C@H](Cc1ccccc1)NC(=O)O[C@H]1CO[C@H]2OCC[C@H]21)S(=O)(=O)c1ccc(N)cc1	2.96 µM (active)			1.32 µM (active)	inactive	3.72 µM (active)	8.33 µM (active)	2.35 µM (active)	16.6 µM (active)		
CCOC(=O)N1c2ccc(C(F)(F)F)cc2[C@@H](N(Cc2cc(C(F)(F)F)cc(C(F)(F)F)c2)C(=O)OC)C[C@H]1CC	inactive	3.32 µM (active)									
C[C@H](c1ccc(F)cc1CCCC(=O)O)N(c1cc(F)ccc1F)S(=O)(=O)c1ccc(Cl)cc1	13.2 µM (active)					2.64 µM (active)	3.72 µM (active)	14.8 µM (active)			
COc1nccc(-c2c(-c3ccc(F)cc3)ncn2C2CCC(O)CC2)n1 (stereo not drawn)	inactive	10.5 µM (active)	0.0296 µM (active)	2.96 µM (active)	18.7 µM (active)						
CN(C)S(=O)(=O)c1ccc2c(c1)C(=Cc1cc3c([nH]1)CCCC3)C(=O)N2	3.32 µM (active)				3.72 µM (active)		2.64 µM (active)	2.09 µM (active)		3.32 µM (active)	
C[C@@]1(C(=O)Nc2ccc(F)nc2)CCCN1c1nc(Nc2cc(C3CC3)[nH]n2)c2cccn2n1	0.0743 µM (active)	1.66 µM (active)	1.48 µM (active)		11.8 µM (active)	0.0332 µM (active)	0.0372 µM (active)		0.0743 µM (active)	0.0118 µM (active)	
O=C(O)Cc1cccc(OCCCN(Cc2cccc(C(F)(F)F)c2Cl)CC(c2ccccc2)c2ccccc2)c1	13.2 µM (active)	18.7 µM (active)		inactive	16.6 µM (active)		16.6 µM (active)				
Cc1ccc(C2=Nc3ccc(Cl)cc3OC2)cc1	1.32 µM (active)	10.5 µM (active)		9.35 µM (active)	inactive	7.43 µM (active)			inactive		
O[C@@H](COc1cccc2ncccc12)CN1CCN(C2c3ccccc3[C@@H]3[C@H](c4ccccc42)C3(F)F)CC1 (stereo partly drawn)	7.43 µM (active)	23.5 µM (active)		8.33 µM (active)	16.6 µM (active)	7.43 µM (active)			7.43 µM (active)		
CO[C@H]1O[C@@H]2O[C@@]3(C)CC[C@@H]4[C@@H](C)CC[C@@H]([C@H]1C)[C@@]24OO3	0.743 µM (active)	6.62 µM (active)		inactive		2.64 µM (active)					
Cc1cccc(Nc2nc(N[C@@H]3CCCC[C@H]3N)ncc2C(N)=O)c1	6.62 µM (active)	16.6 µM (active)	23.5 µM (active)		18.7 µM (active)	0.743 µM (active)	5.26 µM (active)		9.35 µM (active)	9.35 µM (active)	
Cc1cc(OCCCS(C)(=O)=O)cc(C)c1-c1cccc(COc2ccc3c(c2)OC[C@H]3CC(=O)O)c1	18.7 µM (active)	18.7 µM (active)		inactive		23.5 µM (active)	2.35 µM (active)		16.6 µM (active)		
CC[C@H](NC(=O)[C@H](C)NC)C(=O)N1C[C@@H](O)C[C@H]1Cc1c(-c2[nH]c3cc(F)ccc3c2C[C@H]2C[C@H](O)CN2C(=O)[C@H](CC)NC(=O)[C@H](C)NC)[nH]c2cc(F)ccc12	1.87 µM (active)	13.2 µM (active)				4.18 µM (active)	3.72 µM (active)		5.9 µM (active)		
O=C(Nc1ccc(OC(F)(F)F)cc1)c1sccc1NCc1ccnc2ccccc12	16.6 µM (active)	20.9 µM (active)	18.7 µM (active)		20.9 µM (active)		16.6 µM (active)		5.9 µM (active)	23.5 µM (active)	
O=C(O)c1nc(=O)[nH]c(=O)[nH]1	inactive	inactive		inactive							
CC(C)c1c(C(=O)Nc2ccccc2)c(-c2ccccc2)c(-c2ccc(F)cc2)n1CC[C@H](O)C[C@@H](O)CC(=O)O	4.69 µM (active)	6.62 µM (active)	18.7 µM (active)		11.8 µM (active)	18.7 µM (active)			13.2 µM (active)		
